Reference: PubChem BioAssay
For part of these data: Potency and affinity values are given separately. The source made the active and inactive calls. Unless noted, no rule for the calls is given here.

Key:
[1] = antimalarial activity against Dd2 strain (AID 2302;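 active = growth inhibition above 50% at the single 2 µM test dose, taken to imply half-maximal potency below 2 µM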;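 also: 0% = DMSO untreated growth and 100% = chloroquine plus artemisinin killed control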); settings: P. falciparum Dd2 in RBCs, LDH growth readout, 72 h; at 2 µM; active compounds read high
[2] = HepG2 cytotoxicity, primary screen, cytotoxicity control for P. falciparum antimalarial project, cell-based, ATP luminescence (AID 2303;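 active = inhibition above 50%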;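 also: 0% = DMSO wells and 100% = digitonin-killed cells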); settings: HepG2 viability, 24-48 h, at 10 µM, active compounds read high
[3] = biological target: L-lactate dehydrogenase (Plasmodium falciparum (isolate CDC / Honduras)) (UniProt Q27743); assay: PfLDH activity inhibition – cell lysate, 3D7 strain, counter-screen for P. falciparum growth inhibition project (AID 2304);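 also: 0% = vehicle and 100% = reference inhibitor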; settings: P. falciparum 3D7 crude extract, LDH APAD/NBT absorbance; at 2 µM; active compounds read high
[4] = inhibition of 3D7 malaria parasite growth – strain 3D7 (AID 2306);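 also: 0% = DMSO wells and 100% = chloroquine plus artemisinin control wells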; settings: P. falciparum 3D7 erythrocytic growth, LDH absorbance, 72 h; at 2 µM; active compounds read high
[5] = biological target: Calcium-dependent protein kinase 1 (Plasmodium falciparum (isolate 3D7)) (UniProt P62344); assay: PfCDPK1 kinase inhibitors, biochemical, TCAMS library (AID 1159585; cut-off not given, nearly all actives have IC50 up to about 0.98 µM;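 also: inhibitors leave more ATP so luminescence rises with inhibition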); settings: recombinant PfCDPK1, Kinase-Glo ATP depletion luminescence
[6] = biological target: Plasmodium falciparum protein kinase 6 (PK6, PF3D7_1337100) (UniProt Q8IDW1); assay: PfPK6 kinase inhibitors, biochemical, TCAMS library (AID 1159586); settings: recombinant PfPK6, Kinase-Glo ATP depletion luminescence
[7] = biological target: Protein kinase 7 (PK7), Plasmodium falciparum 3D7 (PF3D7_0213400) (UniProt Q7YTF7); assay: inhibition of Plasmodium PK7 catalytic activity – biochemical, TCAMS antimalarial set, Kinase-Glo luminescence (AID 1159587); settings: recombinant PfPK7, Kinase-Glo ATP depletion luminescence
[8] = biological target: Calcium-dependent protein kinase 4 (Plasmodium falciparum (isolate 3D7)) (UniProt Q8IBS5); assay: PfCDPK4 kinase inhibitors, biochemical, TCAMS library (AID 1159588; cut-off not given, nearly all actives have IC50 up to about 0.91 µM); settings: recombinant PfCDPK4, Kinase-Glo ATP depletion luminescence
Calcium-dependent protein kinase 4 (Plasmodium falciparum (isolate 3D7)), sequence (Q8IBS5 whole entry, looked up): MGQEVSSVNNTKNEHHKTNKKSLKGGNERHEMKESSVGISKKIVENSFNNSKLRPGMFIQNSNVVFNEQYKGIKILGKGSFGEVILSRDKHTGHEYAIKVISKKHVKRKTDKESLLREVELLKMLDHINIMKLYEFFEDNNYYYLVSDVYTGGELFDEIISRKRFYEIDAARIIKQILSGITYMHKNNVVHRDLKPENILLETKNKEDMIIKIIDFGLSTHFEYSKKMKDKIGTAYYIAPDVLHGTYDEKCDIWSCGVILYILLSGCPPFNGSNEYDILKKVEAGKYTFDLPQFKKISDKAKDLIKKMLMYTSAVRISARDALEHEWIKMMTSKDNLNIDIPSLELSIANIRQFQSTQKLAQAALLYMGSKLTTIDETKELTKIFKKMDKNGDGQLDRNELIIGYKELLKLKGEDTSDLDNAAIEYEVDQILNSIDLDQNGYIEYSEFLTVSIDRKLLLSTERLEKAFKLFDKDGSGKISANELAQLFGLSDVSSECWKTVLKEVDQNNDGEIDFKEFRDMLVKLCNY

Plasmodium falciparum protein kinase 6 (PK6, PF3D7_1337100), sequence (Q8IDW1 1-305): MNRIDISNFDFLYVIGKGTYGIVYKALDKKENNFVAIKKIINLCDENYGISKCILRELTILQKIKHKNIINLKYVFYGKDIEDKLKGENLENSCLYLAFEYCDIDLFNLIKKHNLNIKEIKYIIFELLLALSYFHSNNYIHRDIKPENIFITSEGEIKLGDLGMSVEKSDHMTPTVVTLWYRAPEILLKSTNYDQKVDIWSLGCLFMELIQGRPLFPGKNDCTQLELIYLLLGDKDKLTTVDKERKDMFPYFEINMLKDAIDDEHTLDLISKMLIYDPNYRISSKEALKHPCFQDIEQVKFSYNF
L-lactate dehydrogenase (Plasmodium falciparum (isolate CDC / Honduras)), sequence (Q27743 whole entry, looked up): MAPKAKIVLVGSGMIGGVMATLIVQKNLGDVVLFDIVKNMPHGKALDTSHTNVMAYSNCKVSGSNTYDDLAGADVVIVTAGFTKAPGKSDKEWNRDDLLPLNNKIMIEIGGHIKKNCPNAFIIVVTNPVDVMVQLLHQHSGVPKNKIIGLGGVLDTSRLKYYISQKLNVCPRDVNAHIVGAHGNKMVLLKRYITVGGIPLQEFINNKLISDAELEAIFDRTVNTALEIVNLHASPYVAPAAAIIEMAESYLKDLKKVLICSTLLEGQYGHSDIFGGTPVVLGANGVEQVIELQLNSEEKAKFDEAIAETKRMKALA
Calcium-dependent protein kinase 1 (Plasmodium falciparum (isolate 3D7)), sequence (P62344 whole entry, looked up): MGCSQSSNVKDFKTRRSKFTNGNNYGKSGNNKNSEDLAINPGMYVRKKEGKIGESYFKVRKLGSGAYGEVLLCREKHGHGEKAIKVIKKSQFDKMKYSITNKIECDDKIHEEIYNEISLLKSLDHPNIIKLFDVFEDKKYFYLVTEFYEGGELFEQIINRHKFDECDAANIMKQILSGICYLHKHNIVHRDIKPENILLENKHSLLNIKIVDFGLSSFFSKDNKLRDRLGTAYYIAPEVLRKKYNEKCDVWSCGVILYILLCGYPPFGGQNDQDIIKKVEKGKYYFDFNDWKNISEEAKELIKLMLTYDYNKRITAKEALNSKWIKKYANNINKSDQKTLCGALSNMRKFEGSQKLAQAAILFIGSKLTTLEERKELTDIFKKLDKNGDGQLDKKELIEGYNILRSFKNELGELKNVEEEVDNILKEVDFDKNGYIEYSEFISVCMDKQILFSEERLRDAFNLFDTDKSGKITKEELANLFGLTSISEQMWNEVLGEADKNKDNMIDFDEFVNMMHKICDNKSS
Protein kinase 7 (PK7), Plasmodium falciparum 3D7 (PF3D7_0213400), sequence (Q7YTF7 1-343): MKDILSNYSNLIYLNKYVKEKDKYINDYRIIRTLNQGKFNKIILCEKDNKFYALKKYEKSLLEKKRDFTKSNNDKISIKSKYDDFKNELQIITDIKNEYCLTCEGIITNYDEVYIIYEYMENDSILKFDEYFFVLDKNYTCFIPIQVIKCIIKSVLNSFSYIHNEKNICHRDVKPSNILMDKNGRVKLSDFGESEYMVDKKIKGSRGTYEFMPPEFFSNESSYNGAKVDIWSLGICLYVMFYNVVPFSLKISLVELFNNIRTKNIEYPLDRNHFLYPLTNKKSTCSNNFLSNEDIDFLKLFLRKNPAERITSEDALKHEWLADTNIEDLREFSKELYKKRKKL

CN(C)CCOc1ccc(N2CCN(CCCCNC(=O)c3ccc(/C=C/c4cc(Cl)cc(Cl)c4)cc3)CC2)cc1
active: growth inhibition [1] 84% | inhibition [2] 97% | growth inhibition [4] 98%
inactive: inhibition [3] 1% | outcome [5] | outcome [6] | outcome [7] | outcome [8]

c1ccc(C2=NN=C(c3ccccn3)[C@H]3[C@H]4C[C@@H]([C@@H]23)[C@@H]2[C@H]4[C@H]3C[C@@H]2c2ccccc23)nc1
inactive: inhibition [2] 39% | inhibition [3] -3% | outcome [5] | outcome [6] | outcome [7] | outcome [8]
active: growth inhibition [1] 77% | growth inhibition [4] 98%

COc1ccc2nccc([C@@H](O)CN3CCC(NC(=O)/C=C/c4ccc(F)c5ccccc45)CC3)c2c1
inactive: inhibition [2] 37% | inhibition [3] 0% | outcome [5] | outcome [6] | outcome [7] | outcome [8]
active: growth inhibition [1] 75% | growth inhibition [4] 100%

COc1cccc(C2CCCN(CCCCNC(=O)c3ccc(NC(=O)c4ccc(Cl)cc4)cc3)C2)c1 (configuration not stated)
inactive: growth inhibition [1] 6% | inhibition [2] 24% | inhibition [3] -2% | outcome [5] | outcome [6] | outcome [7] | outcome [8]
active: growth inhibition [4] 95%

COc1ccc2ncc(Cl)c(CCN3CC[C@@H](CNCc4cc5c(cn4)OCS5)C3)c2n1
active: growth inhibition [4] 99%
inactive: growth inhibition [1] 31% | inhibition [2] 22% | inhibition [3] 3% | outcome [5] | outcome [6] | outcome [7] | outcome [8]

CCCCOC(=O)C1=C(C)NC2=C(C(=O)CC(c3ccc(OC)c(OC)c3)C2)C1c1ccc(O)cc1 (configuration not stated)
inactive: inhibition [2] -6% | inhibition [3] 2% | outcome [5] | outcome [6] | outcome [7] | outcome [8]
active: growth inhibition [1] 75% | growth inhibition [4] 90%

COc1cccc(NC(=O)NC2CCN(CCCCCNC(=O)/C=C/c3ccc(Cl)c(Cl)c3)CC2)c1
inactive: growth inhibition [1] 8% | inhibition [2] 14% | inhibition [3] -1% | outcome [5] | outcome [6] | outcome [7] | outcome [8]
active: growth inhibition [4] 102%

Cc1c(C(=O)[C@@H]2C[C@H]2CN2CCC(N3CCCC3)CC2)sc2ccccc12
inactive: growth inhibition [1] 9% | inhibition [2] 16% | inhibition [3] 0% | outcome [5] | outcome [6] | outcome [7] | outcome [8]
active: growth inhibition [4] 94%

COc1ccc(C(=O)CCC(=O)N(Cc2ccc(-c3ccc(CNCCc4ccc(S(C)(=O)=O)cc4)cn3)cc2)Cc2ccc3c(c2)OCO3)cc1F
inactive: growth inhibition [1] 41% | inhibition [2] 13% | inhibition [3] 3% | outcome [5] | outcome [6] | outcome [7] | outcome [8]
active: growth inhibition [4] 95%

OC(CNCc1ccccc1Oc1ccccc1)c1cccc(C(F)(F)F)c1 (configuration not stated)
active: growth inhibition [1] 98% | growth inhibition [4] 104%
inactive: inhibition [2] -1% | inhibition [3] 10% | outcome [5] | outcome [6] | outcome [7] | outcome [8]

NC(=O)c1cccc(CN2Cc3ccccc3OC3(CCN(Cc4c[nH]c5cnccc45)CC3)C2)c1
inactive: growth inhibition [1] 2% | inhibition [2] 9% | inhibition [3] -2% | outcome [5] | outcome [6] | outcome [7] | outcome [8]
active: growth inhibition [4] 94%

Cc1cccc2[nH]c(-c3ccc(-c4ccc(CN5CCN(CCN6CCOCC6)CC5)cc4)cc3)nc12
active: growth inhibition [1] 74% | growth inhibition [4] 98%
inactive: inhibition [2] 49% | inhibition [3] -1% | outcome [5] | outcome [6] | outcome [7] | outcome [8]

O=C(Cc1ccccc1)NC1(c2ccccc2)CCN(CCc2c[nH]c3ccc(F)cc23)CC1
active: growth inhibition [1] 62% | growth inhibition [4] 87%
inactive: inhibition [2] 29% | inhibition [3] 2% | outcome [5] | outcome [6] | outcome [7] | outcome [8]

CC1(C)N=C(N)N=C(N)N1OCCCOc1cccc2ccccc12
inactive: inhibition [3] 4% | outcome [5] | outcome [6] | outcome [7] | outcome [8]
active: growth inhibition [1] 86% | inhibition [2] 67% | growth inhibition [4] 95%

CC(C)(C)C(Cn1ccnc1)NCc1cn[nH]c1-c1ccc(-c2ccccc2)cc1 (configuration not stated)
inactive: inhibition [2] 15% | inhibition [3] -2% | outcome [5] | outcome [6] | outcome [7] | outcome [8]
active: growth inhibition [1] 69% | growth inhibition [4] 98%

O=C(NCCCN1CCOCC1)c1csc(Nc2ccc(Cl)c(Cl)c2)n1
inactive: growth inhibition [1] 23% | inhibition [2] 5% | inhibition [3] 2% | outcome [5] | outcome [6] | outcome [7] | outcome [8]
active: growth inhibition [4] 92%

O=C(NCCN1CCN(S(=O)(=O)c2ccc(OC3CCNCC3)c(Br)c2)CC1)c1ccc(Cl)c(Cl)c1
active: growth inhibition [4] 89%
inactive: growth inhibition [1] -3% | inhibition [2] 1% | inhibition [3] -3% | outcome [5] | outcome [6] | outcome [7] | outcome [8]

Cc1cccc2[nH]c(-c3ccc(-c4ccc(NC(=O)Nc5cccc(C#N)c5)cc4)s3)nc12
inactive: inhibition [2] 33% | inhibition [3] -6% | outcome [5] | outcome [6] | outcome [7] | outcome [8]
active: growth inhibition [1] 100% | growth inhibition [4] 101%

Fc1ccc(-c2cc3ncnc(N4CCN(CCN5CCCC5)CC4)c3s2)cc1
inactive: growth inhibition [1] 40% | inhibition [2] 25% | inhibition [3] -1% | outcome [5] | outcome [6] | outcome [7] | outcome [8]
active: growth inhibition [4] 98%

COc1ccc(-c2cnc3[nH]cc(-c4ccc(CCC(=O)O)cc4)c3c2)cn1
active: growth inhibition [1] 95% | growth inhibition [4] 98%
inactive: inhibition [2] 25% | inhibition [3] -5% | outcome [5] | outcome [6] | outcome [7] | outcome [8]

Cc1oc(-c2cccc(Oc3ccccc3)c2)nc1CN(Cc1cnn(C)c1)C(C)C
active: growth inhibition [1] 61% | growth inhibition [4] 89%
inactive: inhibition [2] 22% | inhibition [3] 2% | outcome [5] | outcome [6] | outcome [7] | outcome [8]

CC(C)(C)c1ccc(CN(C[C@@H](O)CNS(=O)(=O)c2cc(Cl)cc(Cl)c2)C(C)(C)C)cc1
active: growth inhibition [1] 94% | inhibition [2] 74% | growth inhibition [4] 98%
inactive: inhibition [3] -8% | outcome [5] | outcome [6] | outcome [7] | outcome [8]

CCOC(=O)c1[nH]c(-c2cc(Cl)nc(Cl)c2)nc1NC(=S)NCc1ccc(NS(C)(=O)=O)cc1
active: growth inhibition [1] 98% | growth inhibition [4] 100%
inactive: inhibition [2] -1% | inhibition [3] -1% | outcome [5] | outcome [6] | outcome [7] | outcome [8]

Cn1c(N)c(N=O)c(=O)[nH]c1=O
inactive: inhibition [3] 0% | outcome [5] | outcome [6] | outcome [7] | outcome [8]
active: growth inhibition [1] 82% | inhibition [2] 58% | growth inhibition [4] 97%

COc1cccc(-c2ccc3c(-c4ccc(F)cc4)cnc(N)c3c2)c1
active: growth inhibition [1] 70% | growth inhibition [4] 100%
inactive: inhibition [2] 27% | inhibition [3] -2% | outcome [5] | outcome [6] | outcome [7] | outcome [8]

CCCCCCCN1CC[C@@H](C[C@H](N)Cc2ccnc3ccc(OC)cc23)[C@@H](CC)C1
active: growth inhibition [1] 51% | growth inhibition [4] 91%
inactive: inhibition [2] 33% | inhibition [3] -2% | outcome [5] | outcome [6] | outcome [7] | outcome [8]

O=C(c1cccc(-c2cccc(-c3nc4ccc(F)cc4[nH]3)c2)c1)N1CCCCC1CN1CCC(O)C1 (configuration not stated)
inactive: inhibition [2] 36% | inhibition [3] -5% | outcome [5] | outcome [6] | outcome [7] | outcome [8]
active: growth inhibition [1] 100% | growth inhibition [4] 90%

CC(C)c1ccc(NC(=O)NCC2CCCN(CCCCCNC(=O)/C=C/c3ccc(Cl)c(Cl)c3)C2)cc1 (configuration not stated)
active: inhibition [2] 87% | growth inhibition [4] 98%
inactive: growth inhibition [1] 6% | inhibition [3] -13% | outcome [5] | outcome [6] | outcome [7] | outcome [8]

Cn1cccc1CCNCc1ccc(-c2cccc(-c3nc4ccc(F)cc4[nH]3)c2)cc1
active: growth inhibition [4] 93%
inactive: growth inhibition [1] 43% | inhibition [2] -2% | inhibition [3] 1% | outcome [5] | outcome [6] | outcome [7] | outcome [8]

Cc1nnc2c(N(C(=O)NCCc3ccccc3)C(=O)NCCc3ccccc3)cc3cc(Cl)ccc3n12
active: growth inhibition [4] 91%
inactive: growth inhibition [1] 34% | inhibition [2] 0% | inhibition [3] -5% | outcome [5] | outcome [6] | outcome [7] | outcome [8]

CCc1c[nH]c2c(N(c3ccccc3)S(C)(=O)=O)cc(C(=O)N[C@@H](Cc3ccccc3)[C@H](O)CNC(C)(C)CCCC(C)C)cc12
inactive: inhibition [3] -1% | outcome [5] | outcome [6] | outcome [7] | outcome [8]
active: growth inhibition [1] 96% | inhibition [2] 99% | growth inhibition [4] 98%

COc1cc(F)c2ncc(F)c([C@@H](O)CN3CCC(NCc4cc5c(cn4)OCCO5)CC3)c2c1
active: growth inhibition [1] 88% | growth inhibition [4] 101%
inactive: inhibition [2] 1% | inhibition [3] -1% | outcome [5] | outcome [6] | outcome [7] | outcome [8]

COc1ccc(-c2cccc(CNC3CCN(CC4Cn5c(=O)ccc6ccc(F)c4c65)CC3)c2)cc1 (configuration not stated)
active: growth inhibition [1] 74% | growth inhibition [4] 101%
inactive: inhibition [2] 22% | inhibition [3] 0% | outcome [5] | outcome [6] | outcome [7] | outcome [8]

O=S(=O)(Nc1cccc(CCN2CCC(N3CCCCC3)CC2)c1)c1ccc(Cl)cc1
active: growth inhibition [4] 94%
inactive: growth inhibition [1] 23% | inhibition [2] 18% | inhibition [3] -1% | outcome [5] | outcome [6] | outcome [7] | outcome [8]

CCCCOc1c(CCC)cc(Cc2cnc(N)nc2N)cc1CCC
active: growth inhibition [4] 97%
inactive: growth inhibition [1] -2% | inhibition [2] 27% | inhibition [3] 2% | outcome [5] | outcome [6] | outcome [7] | outcome [8]

COc1cc2c(cc1CCNCCCCNCCc1cc3c(cc1OC)CCCC3)CCCC2
active: inhibition [2] 100% | growth inhibition [4] 101%
inactive: growth inhibition [1] 36% | inhibition [3] 0% | outcome [5] | outcome [6] | outcome [7] | outcome [8]

O=C(NCc1cccc(Br)c1)c1ccc(CNC2CCN(Cc3ccccc3)CC2)cc1
active: growth inhibition [4] 100%
inactive: growth inhibition [1] 49% | inhibition [2] 3% | inhibition [3] 4% | outcome [5] | outcome [6] | outcome [7] | outcome [8]

Cc1cc(N[C@@H](Cc2ccccc2)C(=O)NCc2cccs2)nc(NCCc2ccccc2)n1
active: growth inhibition [1] 61% | growth inhibition [4] 92%
inactive: inhibition [2] 6% | inhibition [3] -1% | outcome [5] | outcome [6] | outcome [7] | outcome [8]

COc1ccc(C(=O)Nc2ccc(-c3nc4ccc(C)cc4[nH]3)cc2)cc1OC
inactive: growth inhibition [1] 38% | inhibition [3] 0% | outcome [5] | outcome [6] | outcome [7] | outcome [8]
active: inhibition [2] 70% | growth inhibition [4] 100%
